Test [1] is described as follows: qHTS assay to identify small molecule antagonists of the estrogen related receptor (ERR) signaling pathway from Tox21 library - cell viability counter screen (AID 1224834). Also: potency is read from the fitted curve at half-maximal effect; nearly all actives have a fitted effect of over 30% in size. As to conditions: ERR reporter cells viability, CellTiter-Fluor, 17.5 h; series mostly up to 92.4 µM. The essentials:
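Compounds in DMSO were pinned onto ERR cells that had been incubated for 6 h, and the plates were held at 37 C for 17.5 h. CellTiter-Fluor reagent was then added and fluorescence was measured after 30 min.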

Test [2] has as its target Nuclear receptor subfamily 1 group I member 3 (Homo sapiens) (UniProt Q14994). The test can be described thus: qHTS assay to identify small molecule antagonists of the constitutive androstane receptor (CAR) signaling pathway (AID 1224838). Also: % is scaled to controls: 0 for no effect and ±100 for the full control effect; nearly all actives have a fitted effect of over 40% in size. As to conditions: HepG2-CYP2B6-hCAR luciferase, CITCO-stimulated, 24 h; series mostly up to 92.4 µM. The essentials: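 Luminescence from a CYP2B6-2.2kb promoter reporter in hCAR-expressing HepG2 cells reflects CAR signaling. Cells received compounds at 15 concentrations and 50 nM CITCO (final), then incubated 24 h at 37 C/5% CO2.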
A general note: In qHTS, concentration-response curves come from the screen itself.

The nature of test [3]: qHTS assay to identify small molecule antagonists of the estrogen related receptor signaling pathway with the pleiotropic PPARgamma coactivator (PGC) from Tox21 10K library (AID 1224841; call rule not given here; also: actives are mostly falling curves and most rising ones were filed inactive; nearly all actives have a fitted effect of over 50% in size; also: potency is read from the fitted curve at half-maximal effect). As to conditions: PGC/ERR reporter cell line, ONE-Glo luciferase, 18 h; series mostly up to 92.4 µM. A digest of the protocol: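 Cells stably carrying the PGC/ERR reporter, seeded at 2,000 per well, received pin-transferred compounds 6 h post-plating. Exposure lasted 18 h at 37 C. Signal: One-Glo luminescence.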

Test [4] in a line: qHTS assay to identify small molecule agonists of the estrogen related receptor signaling pathway with the pleiotropic PPARgamma coactivator (PGC) from Tox21 10K library (AID 1224842). Also: % is scaled to controls: 0 for no effect and ±100 for the full control effect; nearly all actives have a fitted effect of over 15% in size. The following applies: PGC/ERR reporter cell line, luciferase ONE-Glo, 18 h; series mostly up to 92.4 µM. A digest of the protocol:
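PGC/ERR reporter cell line, 2,000 cells per well, incubated 6 h at 37 C before 23 nL compound in DMSO was added. After 18 h at 37 C, One-Glo luminescence read following 30 min at room temperature.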

Test [5] is described as follows: qHTS assay to identify small molecule agonists of H2AX (AID 1224845; active = well fitted activation curve with a large enough effect in the signal ratio in the repeat runs, not every such curve was filed as active; the % refers to the signal ratio; also: % is scaled to controls: 0 for no effect and ±100 for the full control effect). As to conditions: CHO-K1 phospho-H2AX Ser139 HTRF, 3 h; series mostly up to 154 µM. The essentials:
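Wild-type CHO-K1 cells, plated overnight, exposed 3hr at 37C to 15 concentrations (0.76% DMSO final). Lysed, then HTRF anti-pH2AX (S139) cryptate and anti-H2AX-d2 antibodies, 24 hr room temperature; 665/620 nm emission read.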

Test [6] is described as follows: qHTS assay to identify small molecule agonists of H2AX - cell viability counter screen (AID 1224847; calls by dose curve; also: nearly all actives have a fitted effect of over 30% in size; also: potency is read from the fitted curve at half-maximal effect). The following applies: CHO-K1 viability, CellTiter-Glo luminescence, 3 h; series mostly up to 154 µM. The essentials: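 Viability of CHO-K1 (wild type) cells after 3 hr compound exposure was measured by CellTiter-Glo luminescence.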
A short description of test [7]: qHTS assay to identify small molecule antagonists of the estrogen related receptor (ERR) signaling pathway from Tox21 library (AID 1224848). Also: nearly all actives have a fitted effect of over 50% in size. Also: potency is read from the fitted curve at half-maximal effect. The following applies: ERR reporter cell line, luciferase antagonist mode, 18 h; series mostly up to 92.4 µM. A digest of the protocol: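 Quantitative high-throughput format: ERR reporter cells (2,000/well) pre-incubated 6 h, treated 18 h at 37 C with compounds in DMSO alongside positive and negative controls, then read by ONE-Glo luminescence.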

The nature of test [8]: qHTS assay to identify small molecule agonists of the estrogen related receptor (ERR) signaling pathway from Tox21 library (AID 1224849; calls by dose curve; also: % is scaled to controls: 0 for no effect and ±100 for the full control effect; nearly all actives have a fitted effect of over 15% in size). The following applies: ERR reporter cell line, ONE-Glo luciferase, 18 h. A digest of the protocol:
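Quantitative HTS in agonist format: NTP ERR cell line, compounds transferred in DMSO after 6 h plating, 18 h incubation at 37 C, ONE-Glo luminescence endpoint.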

The nature of test [9]: qHTS RealTime-Glo MT Cell Viability Assay in HEK293 cells - 32 hour (AID 1224868). Also: nearly all actives have a fitted effect of over 50% in size. Also: potency is read from the fitted curve at half-maximal effect. The following applies: RealTime-Glo luminescence; series mostly up to 76.8 µM. A digest of the protocol: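 HEK293 cells were seeded at 600 cells/well together with NanoLuc luciferase and cell-permeant prosubstrate, preincubated 5 h at 37 C/5% CO2, then given compound in DMSO by pintool. Luminescence from viable-cell prosubstrate reduction was read repeatedly over 40 h.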

A short description of test [10]: A CellTox Green Cytotoxicity Assay to monitor cytotoxicity in HEK293 cells - 0 hour (AID 1224869). Also: % is scaled to controls: 0 for no effect and ±100 for the full control effect; nearly all actives have a fitted effect of over 50% in size. As to conditions: CellTox Green fluorescence; series mostly up to 76.8 µM. A digest of the protocol:
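Dead-cell fluorescence measured kinetically: asymmetric cyanine dye, HEK293, 600 cells/well, 5 h settle, 23 nL cpd/DMSO, 37 C, reads 0–40 h every 8 h.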

Test [11] deals with Luciferin 4-monooxygenase (Photinus pyralis) (UniProt P08659). Nature of the test: qHTS assay to identify small molecule inhibitors of firefly luciferase (AID 1224835). Also: nearly all actives have a fitted effect of over 25% in size. Also: potency is read from the fitted curve at half-maximal effect. The following applies: purified P. pyralis luciferase, luminescence inhibition; series mostly up to 115 µM. A digest of the protocol:
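Biochemical qHTS: compounds run as interplate titrations against purified firefly enzyme, with D-luciferin and ATP each at its KM concentration. Light output recorded by CCD imaging.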

Test [12] is described as follows: qHTS assay to identify small molecule agonists of the constitutive androstane receptor (CAR) signaling pathway - cell viability counter screen (AID 1224836). Also: % is scaled to controls: 0 for no effect and ±100 for the full control effect; nearly all actives have a fitted effect of over 45% in size. As to conditions: HepG2-CYP2B6-hCAR viability, CellTiter-Fluor, 23 h, PK11195 added to every well; series mostly up to 92.4 µM. The essentials:
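Fluorescence from CellTiter-Fluor indicates live cells after 23 h exposure. The human hepatoma line expresses hCAR and a CYP2B6-2.2kb reporter. Incubation medium contains 0.75 uM PK11195 (final).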

A short description of test [13]: qHTS assay to identify small molecule antagonists of the constitutive androstane receptor (CAR) signaling pathway - cell viability counter screen (AID 1224837). Also: % is scaled to controls: 0 for no effect and ±100 for the full control effect; nearly all actives have a fitted effect of over 45% in size. As to conditions: HepG2-CYP2B6-hCAR viability, CellTiter-Fluor, 23 h, co-treated with 50 nM CITCO; series mostly up to 92.4 µM. A digest of the protocol:
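Cells are seeded, rested 4 hr at 37 C/5% CO2, dosed with compound (15-point series) and 50 nM CITCO, incubated a further 23 hr, and then CellTiter-Fluor reagent is added before fluorescence is read. The line is HepG2 with stable hCAR and CYP2B6-2.2kb.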

Test [14] deals with Nuclear receptor subfamily 1 group I member 3 (Homo sapiens) (UniProt Q14994). The test can be described thus: qHTS assay to identify small molecule agonists of the constitutive androstane receptor (CAR) signaling pathway (AID 1224839). Also: nearly all actives have a fitted effect of over 15% in size. Also: potency is read from the fitted curve at half-maximal effect.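 As to activation: HepG2 cells stably carrying human CAR and a CYP2B6 luciferase reporter; % is scaled to controls: 0 for no effect and ±100 for the full control effect.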 The following applies: HepG2 hCAR CYP2B6-luciferase, agonist mode, 24 h; series mostly up to 92.4 µM. The essentials:
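Stable hCAR/CYP2B6-2.2kb HepG2 line in DMEM with 10% FBS; compounds (15 concentrations) and 0.75 uM PK11195 final, 24 h at 37 C/5% CO2, then ONE-Glo luminescence after 30 min.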

Test [15] in a line: qHTS assay to identify small molecule antagonists of the estrogen related receptor signaling pathway with the pleiotropic PPARgamma coactivator (PGC) from Tox21 10K library - cell viability counter screen (AID 1224840; active = well fitted cell-killing curve with a large enough effect in the repeat runs, not every such curve was filed as active; also: nearly all actives have a fitted effect of over 40% in size; also: potency is read from the fitted curve at half-maximal effect). As to conditions: PGC/ERR reporter cells viability, CellTiter-Fluor, 17.5 h; series mostly up to 92.4 µM. A digest of the protocol: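 Cell viability is measured by CellTiter-Fluor fluorescence in PGC/ERR cells that receive compounds after a 6-hour attachment period and are then incubated 17.5 hours at 37 C.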

Test [16] can be described thus: qHTS assay to identify small molecule agonists of the hypoxia (HIF-1) signaling pathway - cell viability counter screen (AID 1224844; calls by dose curve; also: nearly all actives have a fitted effect of over 50% in size; also: potency is read from the fitted curve at half-maximal effect). As to conditions: HRE-bla ME-180 viability, CellTiter-Glo luminescence, 17 h; series mostly up to 76.8 µM. A digest of the protocol: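 Viability counter screen: HRE-bla ME-180 cells plated 5 hrs before compound addition, treated 17 hrs at 37C and 5% CO2, then CellTiter-Glo added after the FRET reporter read; luminescence after 30 min.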

Test [17] in a line: qHTS assay to identify small molecule agonists of the hypoxia (HIF-1) signaling pathway (AID 1224846; active = well fitted activation curve with a large enough effect in the signal ratio in the repeat runs, not every such curve was filed as active; the % refers to the signal ratio; also: % is scaled to controls: 0 for no effect and ±100 for the full control effect). The following applies: HRE-bla ME-180 cells, beta-lactamase ratio, 17 h; series mostly up to 76.8 µM. The essentials:
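Agonist mode reporter screen. ME-180 cells stably expressing bla under HRE control received test compounds in DMSO for 17 hrs (37C, 5% CO2), and beta-lactamase activity was then detected with the CCF4-AM FRET substrate.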

Test [18] is described as follows: qHTS RealTime-Glo MT Cell Viability Assay in HepG2 cells - 24 hour (AID 1224867). Also: nearly all actives have a fitted effect of over 50% in size. Also: potency is read from the fitted curve at half-maximal effect. The following applies: RealTime-Glo luminescence; series mostly up to 76.8 µM. The essentials: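 HepG2 cells were seeded at 600 cells/well together with NanoLuc luciferase and a cell-permeant prosubstrate, preincubated 5 h at 37 C/5% CO2, then pin-dosed with compounds in DMSO. Nonlytic luminescence from viable cells was read at each time point.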

Test [19] can be described thus: qHTS RealTime-Glo MT Cell Viability Assay in HepG2 cells - 40 hour (AID 1224870). As to conditions: RealTime-Glo luminescence; series mostly up to 76.8 µM. A digest of the protocol:
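HepG2 cells (600/well) mixed with RealTime-Glo MT reagent, settled 5 h at 37 C/5% CO2 before compound addition. Nonlytic NanoLuc luminescence from viable-cell prosubstrate reduction read repeatedly during 40 h treatment at 37 C.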

The target of test [20] is Thyrotropin receptor (Homo sapiens) (UniProt P16473). Nature of the test: qHTS assay to identify small molecule agonists of the thyroid stimulating hormone receptor (TSHR) signaling pathway (AID 1224843; calls by dose curve; also: nearly all actives have a fitted effect of over 45% in size; also: potency is read from the fitted curve at half-maximal effect; as to activation: % is scaled to controls: 0 for no effect and ±100 for the full control effect). The following applies: TSHR-HEK293 cells, cAMP HTRF, agonist mode, 30 min; series mostly up to 92.4 µM. The essentials:
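Agonist-mode screen: TSHR HEK293 cells received test chemicals for half an hour at room temperature, then HTRF cAMP detection reagents for one hour prior to fluorescence measurement. Each chemical ran as a 15-concentration series, triplicated.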

Unmarked numbers belong to inactive results. Results filed as inconclusive are left out. The source made the active and inactive calls. Unless noted, calls follow the shape of the dose curve; as a rule, active = well fitted curve in the direction sought with a large enough effect in the repeat runs; inconclusive = weak or mixed curves; inactive = no such curve, though single readings can be large; an effect the other way counts as inactive or inconclusive.

Chain of Nuclear receptor subfamily 1 group I member 3 (Homo sapiens) (Q14994 whole entry, looked up): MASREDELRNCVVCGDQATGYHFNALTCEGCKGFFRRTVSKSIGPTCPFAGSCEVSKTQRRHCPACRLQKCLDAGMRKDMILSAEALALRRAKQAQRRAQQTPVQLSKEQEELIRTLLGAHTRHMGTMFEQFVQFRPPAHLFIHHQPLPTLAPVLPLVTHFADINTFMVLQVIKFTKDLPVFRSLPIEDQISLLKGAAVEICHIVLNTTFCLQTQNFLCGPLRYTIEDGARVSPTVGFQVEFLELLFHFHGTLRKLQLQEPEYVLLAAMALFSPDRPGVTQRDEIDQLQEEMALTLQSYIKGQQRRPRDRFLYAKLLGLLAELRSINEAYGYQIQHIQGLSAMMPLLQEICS
Chain of Luciferin 4-monooxygenase (Photinus pyralis) (P08659 whole entry, looked up): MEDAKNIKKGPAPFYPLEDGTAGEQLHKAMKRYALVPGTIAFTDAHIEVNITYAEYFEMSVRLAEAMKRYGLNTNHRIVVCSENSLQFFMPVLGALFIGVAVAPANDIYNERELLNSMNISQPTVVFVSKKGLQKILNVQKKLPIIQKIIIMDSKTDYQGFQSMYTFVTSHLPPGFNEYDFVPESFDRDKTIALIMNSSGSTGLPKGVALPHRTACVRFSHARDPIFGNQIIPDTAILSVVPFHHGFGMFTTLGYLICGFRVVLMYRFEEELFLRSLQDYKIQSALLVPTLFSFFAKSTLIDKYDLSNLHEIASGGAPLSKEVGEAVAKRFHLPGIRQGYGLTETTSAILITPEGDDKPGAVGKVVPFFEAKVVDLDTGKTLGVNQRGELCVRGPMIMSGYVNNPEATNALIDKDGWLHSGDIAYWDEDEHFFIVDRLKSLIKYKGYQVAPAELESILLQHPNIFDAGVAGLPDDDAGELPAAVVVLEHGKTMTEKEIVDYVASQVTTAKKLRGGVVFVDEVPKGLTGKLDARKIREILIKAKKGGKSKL
Chain of Thyrotropin receptor (Homo sapiens) (P16473 whole entry, looked up): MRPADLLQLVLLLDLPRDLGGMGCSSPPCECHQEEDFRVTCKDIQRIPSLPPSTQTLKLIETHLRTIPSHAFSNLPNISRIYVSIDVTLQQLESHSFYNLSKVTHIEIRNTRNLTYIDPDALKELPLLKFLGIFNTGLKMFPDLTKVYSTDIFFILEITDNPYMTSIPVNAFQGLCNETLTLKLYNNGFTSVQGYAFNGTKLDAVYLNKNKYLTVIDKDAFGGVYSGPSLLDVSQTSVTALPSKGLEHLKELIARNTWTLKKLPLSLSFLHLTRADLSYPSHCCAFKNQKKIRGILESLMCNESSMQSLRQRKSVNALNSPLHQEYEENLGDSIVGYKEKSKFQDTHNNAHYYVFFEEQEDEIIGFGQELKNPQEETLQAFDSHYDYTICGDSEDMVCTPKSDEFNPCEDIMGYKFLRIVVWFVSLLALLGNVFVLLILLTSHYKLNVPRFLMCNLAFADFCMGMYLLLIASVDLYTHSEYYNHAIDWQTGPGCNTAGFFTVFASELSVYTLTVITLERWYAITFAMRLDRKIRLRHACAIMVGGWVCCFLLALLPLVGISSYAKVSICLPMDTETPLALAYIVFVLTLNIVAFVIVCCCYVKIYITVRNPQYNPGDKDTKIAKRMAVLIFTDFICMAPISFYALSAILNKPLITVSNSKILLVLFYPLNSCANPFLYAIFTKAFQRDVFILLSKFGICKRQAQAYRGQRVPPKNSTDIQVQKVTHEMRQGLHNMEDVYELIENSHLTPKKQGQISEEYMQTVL

Take `O=C1CCc2ccc(OCCCCN3CCN(c4cccc(Cl)c4Cl)CC3)cc2N1`: the Potency in test [1] is 26.6 µM (active); in [3], 11.9 µM (active); in test [6] it was 55.2 µM (active); in [7] it was 11.9 µM (active); in test [9], 10.7 µM (active). Besides, the Potency result in test [2], in test [4], in test [5] and in [10] was “inactive” throughout. The activity change, positive = activation in [8] (at 42.5 µM (top of the series)) was -56%.
Consider `CCCCCC(C)OC(=O)COc1ccc(Cl)c2cccnc12` (stereo not drawn), for which the Potency entry in test [11], in test [12], in test [13], in test [2], in test [14] and in [15] was “inactive” throughout. Besides, the Potency result in [16], in test [5], in [17], in test [18], in test [9] and in test [10] was “inactive” throughout. In addition, the Potency result in test [19] is “inactive”.
Take `CCC(=O)C(=O)CC`: the Potency result in [11], in test [12], in test [13], in [15], in test [3] and in [4] was “inactive” in each case. In addition, the Potency result in test [20], in test [16], in test [5], in test [17], in test [6] and in [7] was “inactive” in each case. Besides, the Potency result in test [18], in test [10] and in test [19] was “inactive” throughout. Besides, in test [8] (at 92.4 µM (top of the series)), the activity change, positive = activation was -15.7%.
`CC[C@H](C)COC(=O)/C=C/c1ccc(N=Cc2ccc(OC)cc2)cc1`: the Potency in [11] is 4.47 µM (active); in test [14], 24.3 µM (active); in test [6], 89.7 µM (active); in [9] it was 21.8 µM (active). The Potency result in test [12], in test [13], in test [2], in [15], in [20] and in test [16] was “inactive” throughout. The Potency result in [5], in [17], in [18] and in test [10] was “inactive” each time.
As for `C=CC(C)(CCC=C(C)C)OC=O` (stereo not drawn), the Potency entry in test [11], in test [12], in [13], in [2], in [14] and in [15] was “inactive” throughout. Further, the Potency result in test [3], in [4], in test [20], in test [16], in test [5] and in [17] was “inactive” in each case. For the same molecule, the Potency result in test [6], in test [7], in test [18], in test [9], in test [10] and in test [19] was “inactive” in each case. For the same molecule, in test [8] (at 92.4 µM (top of the series)), the activity change, positive = activation is 1.64%.
Regarding `CN(C)[C@@H](CCOc1cccc2ccccc12)c1ccccc1`, the Potency entry in test [11], in [13], in [2], in test [14], in [3] and in test [4] was “inactive” each time. The Potency result in [17] and in test [10] was “inactive” throughout. In test [20], the Potency is 33.5 µM (active). Besides, in [8] (at 42.5 µM (top of the series)), the activity change, positive = activation was -27.2%.
In the case of `CC(C)(C)C1CCC(=O)CC1`, the Potency result in test [11], in [12], in test [13], in test [15], in test [3] and in [4] was “inactive” in each case. The Potency entry in test [20], in [16], in test [5], in test [17], in [7] and in test [18] was “inactive” each time. Also, the Potency result in test [9] and in [19] was “inactive” in each case. The activity change, positive = activation in test [8] (at 92.4 µM (top of the series)) was -0.544%.
Regarding `OCCN1CCN(CCCN2c3ccccc3Sc3ccc(C(F)(F)F)cc32)CC1`, the Potency result in [11], in [2], in [3], in test [20], in [5] and in [10] was “inactive” throughout. Also, the Potency in [15] is 29.8 µM (active); in test [16], 19 µM (active); in [18], 26.8 µM (active); in test [9], 23.9 µM (active). The activity change, positive = activation in [8] (at 42.5 µM (top of the series)) is -32%.

Values taken from PubChem BioAssay (Tox21).
